Sampled rows, rich in hits. Any-hit rate of the full collection: about 14%.
4-MU autofl: qHTS Assay for Spectroscopic Profiling in 4-MU Spectral Region | compound autofluorescence, 340/450 nm, 4-MU equivalents; active compounds read high | max dye-equivalent concentration, M | 59,000 tested, 11% active | AID 589, 2007; in the data active = max dye-equivalent concentration above about 10 nM; inconclusive = mostly about 1.1 nM to 9.6 nM
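Compounds in 100 mM Tris, pH 8.0, sat 15 min at room temperature before fluorescence was read at 340 nm excitation/450 nm emission; a per-plate six-point 4-MU standard curve converted signals to dye-equivalent concentration at each compound concentration.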
HADH2 inhib: qHTS Assay for Inhibitors of HADH2 (Hydroxyacyl-Coenzyme A Dehydrogenase, Type II). 3-hydroxyacyl-CoA dehydrogenase type-2 (Homo sapiens), Q99714. recombinant HADH2, NADH fluorescence, beta-hydroxybutyryl-CoA. Potency, µM (top dose mostly 57.1 µM), inactives show at the top dose activity change, negative = inhibition, most hits filed as inhibitors. 73,000 tested, 3.4% active; also: potency is read from the fitted curve at half-maximal effect; % is scaled to controls: 0 for no effect and ±100 for the full control effect; nearly all actives have a fitted effect of over 60% in size
Target sequence (Q99714 whole entry, looked up, one chain of several): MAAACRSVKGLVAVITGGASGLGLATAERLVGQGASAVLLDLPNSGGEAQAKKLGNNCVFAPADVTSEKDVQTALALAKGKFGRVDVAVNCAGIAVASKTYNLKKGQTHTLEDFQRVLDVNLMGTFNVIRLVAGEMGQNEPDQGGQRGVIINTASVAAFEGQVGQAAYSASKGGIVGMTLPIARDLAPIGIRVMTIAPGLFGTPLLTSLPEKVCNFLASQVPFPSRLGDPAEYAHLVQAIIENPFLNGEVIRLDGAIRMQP
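20 nM HADH2 + cpd, 15 min RT; add 1 mM NAD+/90 uM beta-hydroxybutyryl-CoA; kinetic fluorescence 360/450 nm, 4 min. Tris-HCl pH 9.0, 0.01% Tween-20.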
CRE-bla Fsk: Cell signaling CRE-BLA (Fsk stim); CHO CRE-bla reporter (cAMP response element driving beta-lactamase), forskolin EC10, beta-lactamase ratio; Potency, µM (highest dose often 38.2 µM), for the others: at the top dose activity change, negative = inhibition, usual class: activators; 71,000 tested, 2.5% active; active = well fitted activation curve with a large enough effect in the signal ratio, with a control signal flat, not every such curve was filed as active; inconclusive = small, poorly fitted or top-dose-only effect, or effect the other way, or a change in a side signal; the % refers to the signal ratio; also: potency is read from the fitted curve at half-maximal effect; % of control where 0% means no effect
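AC50 values, positive or negative, reflect shifts in EC10 NKH 477-induced CRE-bla reporter activity in CHO cells. Incubation lasted 3 h at 37 °C before CCF4 substrate (2 h, room temperature) and ratiometric 460/530 nm reading.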
AID923: qHTS Assay for Allosteric/Competitive Inhibitors of Caspase-1: Spectroscopic Profiling in AFC Spectral Region; compound fluorescence, AFC spectral region (405/520 nm); Potency, µM (doses to about 57.5 µM), without a hit: at the top dose fluorescence increase, hits mostly activators; 75,000 tested, 1.1% active; also: potency is read from the fitted curve at half-maximal effect; 0% is about no effect
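Titrations up to 57 uM read every 20 sec for 3 min (405/520 nm) with 50 nM caspase 1 and 5 uM Ac-WEHD-AFC, pH 7.5 HEPES buffer. Fluorescence-vs-time intercept gave baseline, scaled against on-plate AFC standard.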
A350 fluor: qHTS Assay for Spectroscopic Profiling in A350 Spectral Region. AID 590, 2007. max dye-equivalent concentration, M. Compound autofluorescence, 340/450 nm, Alexa 350 dye-equivalents; active compounds read high. 59,000 tested, 11% active; in the data active = max dye-equivalent concentration above about 10 nM; inconclusive = mostly about 1.1 nM to 9.6 nM
HSD17B inhib: qHTS Assay for Inhibitors of HSD17B4, hydroxysteroid (17-beta) dehydrogenase 4 | Potency, µM (top dose mostly 57.1 µM), inactives show top-dose activity change, negative = inhibition, actives largely listed as inhibitors | recombinant HSD17B10, NADH fluorescence kinetic | AID 893, 2007 | 75,000 tested, 7.6% active | 3-hydroxyacyl-CoA dehydrogenase type-2 (Homo sapiens), Q99714;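 also: the protocol describes HADH2 (HSD17B10) and not the HSD17B4 of the title; potency is read from the fitted curve at half-maximal effect; % is scaled to controls: 0 for no effect and ±100 for the full control effect; nearly all actives have a fitted effect of over 70% in size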
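Activity followed as NADH fluorescence increase (ex 360, em 450 nm) every 30 seconds for 4 min, using final 90 uM beta-hydroxybutyryl CoA and 1 mM NAD+. Recombinant His-tagged enzyme, 20 nM, pH 9.0 Tris buffer, 15 min compound preincubation.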
Starred values were filed as active, the others as inactive; [ ] = remark or other dose. Unless noted, calls follow the shape of the dose curve; as a rule, active = well fitted curve in the direction sought with a large enough effect; inconclusive = small, poorly fitted or top-dose-only effect, or another doubt; inactive = no such curve, though single readings can be large; an effect the other way counts as inactive or inconclusive.

COc1cc(C(=O)Nc2nc(-c3cccs3)cs2)cc(OC)c1OC was read as 4-MU autofl inconclusive, HADH2 inhib inconclusive, CRE-bla Fsk inconclusive, AID923 1%, A350 fluor inconclusive and HSD17B inhib 32µM*.
For Cc1cc(N2C(=O)C(O)=C(C(=O)c3ccc(C)o3)C2c2cccs2)no1 (centres undefined) the results were 4-MU autofl inactive, HADH2 inhib inconclusive, CRE-bla Fsk 9%, AID923 3%, A350 fluor inconclusive and HSD17B inhib -23%.
For Cc1cc(=O)n2c(-c3ccccc3C)n[nH]c2n1 the results were 4-MU autofl 1.2e-07M*, HADH2 inhib -15%, CRE-bla Fsk -5%, AID923 -1%, A350 fluor 1.5e-07M* and HSD17B inhib -14%.
`N#Cc1c2n(c3c(=O)n(Cc4ccccc4Cl)cnc13)CCCCC2` gave 4-MU autofl 1.6e-08M*, HADH2 inhib -1%, CRE-bla Fsk 2%, AID923 -1%, A350 fluor 1.9e-08M* and HSD17B inhib 6%.
For CCOCCCn1cnc2c(c1=O)c1nc3ccccc3nc1n2-c1ccccc1 the results were 4-MU autofl 5.8e-07M*, HADH2 inhib 17%, CRE-bla Fsk inconclusive, AID923 2%, A350 fluor 3.5e-07M* and HSD17B inhib -19%.
FC(F)(F)c1ccccc1-c1nc(Nc2ccncc2)c2ccccc2n1 was read as 4-MU autofl inactive, HADH2 inhib -13%, CRE-bla Fsk inconclusive, AID923 0%, A350 fluor inactive and HSD17B inhib 32µM*.
Cc1cc(NC(=O)CSC2=Nc3ccccc3C3=NC(Cc4ccccc4)C(=O)N23)n[nH]1 (centres undefined) was read as 4-MU autofl 1.6e-08M*, HADH2 inhib 4%, CRE-bla Fsk inconclusive, AID923 2%, A350 fluor 1.7e-08M* and HSD17B inhib -27%.
Screening Nc1ncnc2c1ncn2[C@H]1O[C@@H](CO)[C@@H](O)[C@H]1N returned 4-MU autofl inactive, HADH2 inhib 4%[11.4 µM], CRE-bla Fsk -1%[7.6 µM], AID923 -1%[11.5 µM], A350 fluor inactive and HSD17B inhib 2%[11.4 µM].
Cc1cc(Nc2ccc(Cl)cc2)n2nnnc2n1 was read as 4-MU autofl 6.1e-08M*, HADH2 inhib -11%, CRE-bla Fsk inconclusive, AID923 -2%, A350 fluor 6.3e-08M* and HSD17B inhib inconclusive.
For CCN1C(=O)[C@H]2[C@H]3[C@H](O)[C@H](O)C/C(=N/O[C@@H]4O[C@H](COC(C)=O)[C@@H](OC(C)=O)[C@H](OC(C)=O)[C@H]4OC(C)=O)[C@@H]3CC[C@@H]2C1=O the results were HADH2 inhib -2%[11.4 µM], AID923 -2%[11.5 µM] and HSD17B inhib -1%[11.4 µM].
For Cc1ccc2cc(C(c3nnnn3C3CCCC3)N(Cc3ccccc3)Cc3ccco3)c(=O)[nH]c2c1 (centres undefined) the results were 4-MU autofl inconclusive, HADH2 inhib -6%, CRE-bla Fsk -2%, AID923 1%, A350 fluor inconclusive and HSD17B inhib inconclusive.
COCCCNc1oc(-c2ccccc2F)nc1C#N was read as HADH2 inhib 32µM*, CRE-bla Fsk inconclusive, AID923 0% and HSD17B inhib 20µM*.
CCOC(=O)C1CCCN(C(=O)c2cc3c(=O)n4cccc(C)c4nc3n2C)C1 (centres undefined) was read as 4-MU autofl 4.3e-07M*, HADH2 inhib -14%, CRE-bla Fsk 20%, AID923 3%, A350 fluor 4e-07M* and HSD17B inhib 3.2µM*.
For COc1ccc(NC(=O)N2CC[C@@]3(CCCN(S(C)(=O)=O)C3)C2)cc1 the results were 4-MU autofl inactive, HADH2 inhib -7%, CRE-bla Fsk 1%, AID923 16%, A350 fluor inactive and HSD17B inhib -1%.
`CC1C(=O)OC2CC34C5CC(C(C)(C)C)C36C(OC(=O)C6O)OC4(C(=O)O5)C21O` (centres undefined) gave AID923 0% and HSD17B inhib 8%.
For NCCOC[C@H](N)C(=O)O the results were 4-MU autofl inactive, HADH2 inhib -5%[11.4 µM], CRE-bla Fsk 8%[7.6 µM], AID923 1%[11.5 µM], A350 fluor inactive and HSD17B inhib 6%[11.4 µM].
For CCOc1ccc(-c2nc3n(c(=O)c2C#N)CCCS3)cc1 the results were 4-MU autofl 3e-08M*, HADH2 inhib -2%, CRE-bla Fsk 10%, AID923 5%, A350 fluor 3.4e-08M* and HSD17B inhib 20µM*.
For O=c1ccn(C2OC(COP(=O)(O)OP(=O)(O)OP(=O)(O)O)C(O)C2O)c(=O)[nH]1 (centres undefined) the results were AID923 -3% and HSD17B inhib 0%.
Screening CCOC(=O)c1sc2cccc(F)c2c1N returned 4-MU autofl 1.1e-06M*, HADH2 inhib 32µM*, CRE-bla Fsk -1%, AID923 0%, A350 fluor 1.4e-06M* and HSD17B inhib 32µM*.
CN(CCNC(=O)c1cc2c(=O)n(C)c3ccccc3c2n1C)Cc1ccccc1 was read as HADH2 inhib inconclusive, CRE-bla Fsk inconclusive, AID923 -3% and HSD17B inhib inconclusive.
CCCCOCCOCCSC#N was read as HADH2 inhib 3%, CRE-bla Fsk -10%, AID923 2% and HSD17B inhib -3%.
For Cc1[nH]c2ccc(C(=O)OCCN(C)C)cc2c1C the results were 4-MU autofl inactive, HADH2 inhib 11%, CRE-bla Fsk -2%, AID923 1%, A350 fluor inactive and HSD17B inhib -5%.
`CCN(CC)CCNC(=O)c1ccc(Cc2nc3ccccc3[nH]2)cc1` gave HADH2 inhib -2%, AID923 4% and HSD17B inhib 3%.
`COC(=O)[C@@H]1C[C@@]2(O)[C@H](O)[C@H](O)[C@H](O)C[C@H]2N1Cc1ccc(N2CCN(C)CC2)cc1` gave AID923 3% and HSD17B inhib -23%.
Screening O=c1[nH]c(-c2ccc(Cl)cc2)nc2c1cnn2-c1ccccc1 returned 4-MU autofl 2.1e-08M*, HADH2 inhib -9%, CRE-bla Fsk 6%, AID923 1%, A350 fluor 2.2e-08M* and HSD17B inhib -21%.
`c1ccc2c(-n3ccnc3)nc(-c3ccoc3)nc2c1` gave 4-MU autofl inactive, HADH2 inhib inconclusive, CRE-bla Fsk 3.2µM*, AID923 0%, A350 fluor inactive and HSD17B inhib inconclusive.

From PubChem BioAssay
